Results from PubChem BioAssay (NCI).
Values joined by “and” are separate entries in the source; they are usually repeats but may differ in a detail not shown here. Identical values can stand only once. This is part of a sample that, as a whole, favours compounds with a hit. Of some 79,000 tested, about 15% had one in any assay. Cut-off read from the data, not from the text of the source: active = growth inhibition above about 70%; inactive = the rest.

Tests used:
[1] = NCI Yeast Anticancer Drug Screen. Data for the rad50 strain (AID 155);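 note: 0% = growth of vehicle-only cultures of the same strain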; details: S. cerevisiae rad50 strain growth inhibition, stronger effect = higher value; at 50.0 µM unless noted
Outline: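 Genetically altered yeast (DNA repair pathway); compound treatment; growth inhibition vs vehicle ctrl.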

[2] = NCI Yeast Anticancer Drug Screen. Data for the mec2-1 strain (AID 157); details: S. cerevisiae mec2-1 strain, stronger effect = higher value; at 50.0 µM unless noted
Outline: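 Compounds were applied to mec2-1 yeast cells. Their growth was then compared with that of vehicle-treated cultures to give growth inhibition.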

[3] = NCI Yeast Anticancer Drug Screen. Data for the sgs1 mgt1 strain (AID 161);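 note: 0% = growth of cultures given vehicle only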; details: S. cerevisiae sgs1 mgt1 strain, stronger effect = higher value; at 50.0 µM unless noted
Outline: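 Compounds are added to genetically altered yeast, and growth is compared with cultures given vehicle alone to give percent inhibition.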

[4] = NCI Yeast Anticancer Drug Screen. Data for the cln2 rad14 strain (AID 165);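 note: 0% = growth equal to vehicle treated cultures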; details: S. cerevisiae cln2 rad14 strain, stronger effect = higher value; at 50.0 µM unless noted
Outline: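 Strain: cln2 rad14 yeast, altered in cell cycle control and DNA damage repair. Read-out: growth inhibition vs vehicle.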

[5] = NCI Yeast Anticancer Drug Screen. Data for the bub3 strain (AID 167); details: S. cerevisiae bub3 mutant strain, stronger effect = higher value; at 50.0 µM unless noted
Outline: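 Yeast carrying a defined mutation is treated with each compound, and growth is compared with that of vehicle-exposed cells to give inhibition.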

[6] = NCI Yeast Anticancer Drug Screen. Data for the mlh1 rad18 strain (AID 175); details: S. cerevisiae mlh1 rad18 strain growth inhibition, stronger effect = higher value; at 50.0 µM unless noted
Outline: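 A repair-deficient yeast strain is exposed to test compound, and growth is scored relative to vehicle-treated controls.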

Measured: growth inhibition

COC(=O)C1CCCC1
inactive: [1] 3.75% | [2] -44% | [3] 16.2% | [4] 9.4% | [5] -2.8% | [6] 22.6%

N=C(N)SCc1ccc(Oc2ccc(CSC(=N)N)cc2)cc1
inactive: [1] 0.4% | [2] 1.45% | [3] -4.5% | [4] 0.5% | [5] -2.4% | [6] 15.3%

O=C(Nc1ccc(F)cc1)N1CCOCC1
inactive: [1] 1.65% | [2] -25% | [3] 4.3% | [4] 9.6% | [5] 6.8% | [6] -9.4%

CC1(C)OCC(N)[C@@H](O)CO1 (some centres undefined)
inactive: [1] 5% | [2] 12.9% | [3] 13.3% | [4] -26.2% | [5] 3.5% | [6] -0.65%

CN1C(=O)N(C2CCCCC2)C(=O)C(C)(CN2CCCCC2)C1=O (centres undefined)
inactive: [1] 12.7% | [2] 14.1% | [3] 12.2% | [4] 17.6% | [5] -5.25% | [6] 12.2%

CCCNCCCCCCNc1cc(OC)cc2cccnc12
inactive: [1] 54.9% | [2] 6.05% | [3] 39.7% | [4] 63.4% | [5] 31.9% | [6] 54.3%

CN1c2ccccc2N(C(=O)c2ccc(Cl)cc2)C(CC(=O)O)c2cccn21 (centres undefined)
inactive: [1] 43.1% | [2] 31.1% | [3] 23.3% | [4] 44.8% | [5] 38.5% | [6] 29.2%

COc1ccc(-c2oc3c(CC(=O)O)cccc3c(=O)c2OC)cc1
inactive: [1] -8.75% | [2] -15.3% | [3] -25.3% | [4] -14.4% | [5] -12.7% | [6] -12.3%

c1cnc2c(c1)Oc1nc3ccccc3nc1S2
inactive: [1] 2.25% | [2] 6% | [3] 3.9% | [4] 35.9% | [5] 8.9% | [6] 23.1%

O=C(Nc1ccc(Nc2ccc3c(c2)C(=O)c2ccccc2C3=O)c2c1C(=O)c1ccccc1C2=O)c1ccccc1
inactive: [1] -35.7% | [2] -15.2% | [3] -15.3% | [4] -36.7% | [5] -15.2% | [6] -25.6%

CC(C)(CO)N=Cc1ccccc1O
inactive: [1] -0.25% | [2] -1.6% | [3] -14.2% | [4] -3.8% | [5] -13.3% | [6] 6.35%

CCCCCCCCCCCCCCCCCC(=O)N/N=C\c1c(O)ccc2ccccc12
inactive: [1] 21.4% | [2] 11.7% | [3] 4.85% | [4] 2.15% | [5] -10.1% | [6] 20.2%

NC1CCC[C@@H](O)[C@H]1O (some centres undefined)
inactive: [1] -4.9% | [2] 22.9% | [3] 8.7% | [4] -7.1% | [5] 9.6% | [6] -0.55%

C=CCNC(=S)N/C=C(\C#N)C(N)=O
inactive: [1] -24.4% | [2] -40.3% | [3] -27.2% | [4] -7.15% | [5] -12.6% | [6] -41.5%

COC(=O)C1Cc2c([nH]c3ccccc23)C=N1 (centres undefined)
inactive: [1] 65.3% | [2] 31.2% | [3] 55% | [4] 45.5% | [5] 14.8% | [6] 62.6%

CCC(=O)c1cccc2cccc(C(c3ccccc3)c3ccccc3)c12
inactive: [1] 1.85% | [2] 14.4% | [3] 6.35% | [4] -7.05% | [5] 8.7% | [6] -19.6%

NC(=O)NCCCC(N)C(=O)O (centres undefined)
inactive: [1] 7.7% and -23.9% | [2] -16.2% and -16.6% | [3] -5.85% and -13.1% | [4] -2.4% and 2.9% | [5] 9.45% and -39.5% | [6] -10.4% and -14.9%

CCCCC(CC)OC(=O)c1ccccc1C (centres undefined)
inactive: [1] -8.05% | [2] -4.55% | [3] 0.5% | [4] -30.9% | [5] -1.4% | [6] -23.8%

CCS(=O)(=O)CC(O)CS(=O)(=O)CC
inactive: [1] 6.5% | [2] -6.35% | [3] -38% | [4] -4.95% | [5] -6.35% | [6] -15.4%

Oc1cc(O)c2c(c1)OC(c1ccc(O)c(O)c1)C(O)C2O (centres undefined)
inactive: [1] 20.2% | [2] 6.6% | [3] 14.3% | [4] -3.55% | [5] 21.2% | [6] 30.9%

O=C1c2ccccc2C(=O)N1c1ccc(OCCN2CCCCC2)cc1
inactive: [1] 11.8% | [2] -1.7% | [3] 7.45% | [4] 37.5% | [5] -2.05% | [6] 18.4%

C=C(NC(=O)C(=C)NC(=O)c1csc(C2=NC3c4csc(n4)C4NC(=O)c5csc(n5)C(C(C)(O)C(C)O)NC(=O)C5CSC(=N5)/C(=C/C)NC(=O)C(C(C)O)NC(=O)c5csc(n5)C3(CC2)NC(=O)C(C)NC(=O)C(=C)NC(=O)C(C)NC(=O)C(C(C)CC)NC2C=Cc3c(C(C)O)cc(nc3C2O)C(=O)OC4C)n1)C(N)=O (centres undefined)
inactive: [1] 11.9% and 15.1% | [2] 10.8% and -10.4% | [3] 13.8% and 18.1% | [4] 29.5% and 23.2% | [5] 34.2% and 32.5% | [6] 13.2% and 36.2%

CCOC(=O)C1=C(C(=O)c2ccc(OC)cc2)C(c2ccc([N+](=O)[O-])cc2)C(C(=O)c2ccc(OC)cc2)=C(C(=O)OCC)N1
inactive: [1] 11.1% | [2] 5.8% | [3] 0.1% | [4] 14.1% | [5] 4.95% | [6] -3.25%

N#CC(C(=O)CCC(=O)C(C#N)c1ccccc1)c1ccccc1 (centres undefined)
inactive: [1] -26.4% | [2] -14.8% | [3] 1.2% | [4] 5.9% | [5] 6.45% | [6] -6.4%

O=NNc1ccc(S(=O)(=O)c2ccc3ccccc3c2)cn1
inactive: [1] 31.7% | [2] 12.8% | [3] -24.9% | [4] -8.95% | [5] -25.6% | [6] -88.5%

Nc1ccc(N)c2c(O)c3ccccc3c(O)c12
inactive: [1] 5.2% | [2] 11.8% | [3] 12.9% | [4] -1.8% | [5] 1.8% | [6] 22%

C=CCN(N=O)C(=O)N(CCCCC(NC(C)=O)C(=O)NCc1ccccc1)Cc1ccccc1 (centres undefined)
inactive: [1] -0.95% | [2] -13.1% | [3] -21.4% | [4] -26.5% | [5] -22.3% | [6] -17.1%

CC(C)CCC(C)C1CCC2C3CCC4CC(=O)CC4(C)C3CCC12C (centres undefined)
inactive: [1] -13.5% | [2] 7.2% | [3] -20.1% | [4] -10.4% | [5] -11.6% | [6] 2.85%

COC(=O)c1cc2c(cc1/C=C/C=O)OCO2
inactive: [1] -20% | [2] -15.8% | [3] -19.4% | [4] -27.9% | [5] -11% | [6] 13.8%

O=C(O)/C=C/c1ccc(OS(=O)(=O)O)cc1
inactive: [1] -12.6% | [2] -31.4% | [3] -14.9% | [4] 7.8% | [5] -9.8% | [6] -7.4%

C/C(CC(=O)Nc1cc(C)ccc1C)=N\NC(=O)c1ccncc1
inactive: [1] 11.8% | [2] -0.4% | [3] 10.7% | [4] 22.7% | [5] -0.75% | [6] 1.15%

CC(=O)NS(=O)(=O)c1ccc(NC(=O)/C=C/C(=O)O)cc1
inactive: [1] 1.1% and -16.6% | [2] -15.7% and -18.1% | [3] -0.45% | [4] -3.05% | [5] -11.7% | [6] 19.9% and -18%

O=[N+]([O-])c1ccc(S(=O)(=O)O)cc1
inactive: [1] 43.6% | [2] 25.1% | [3] 37.5% | [4] -22.7% | [5] 9.65% | [6] 43.1%

COC(=O)C1=CO[C@@H](OC2OC(CO)C(O)C(O)C2O)[C@H]2[C@@H]1C=C[C@@]21C=C([C@H](C)OC(=O)/C=C/c2ccc(OC3OC(CO)C(O)C(O)C3O)cc2)C(=O)O1 (some centres undefined)
inactive: [1] -18.4% | [2] -18.6% | [3] -20.1% | [4] -6.15% | [5] 2.65% | [6] -20.1%
